Laboratory results as given in the supplement of paper PMC7411054.

Columns and labels:
Settings in all cases: treatment time: 24 h
HepG2-GM130-SQSTM1 [1] = assay: lowest phenotypically active concentration; higher = less potent
Outline: (§1)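 Live-cell features were measured per well and normalised to solvent control wells after fifteen gene-edited A549, HepG2 and WPMY1 reporter lines had been treated for 24 h at 0.3, 1, 3 or 9 µM in four wells each. A condition was deviating when ≥3 of 4 wells sat beyond the 95th percentile of control Euclidean distances. It was reproducible when the median replicate Pearson correlation exceeded the 95th percentile of non-replicates. Phenotypic activity demanded both.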

WPMY1-ACTB-RAB5A [2] = assay: as above
Outline: as §1

WPMY1-CANX-COX4 [3] = assay: as above
Outline: as §1

WPMY1-GM130-SQSTM1 [4] = assay: as above
Outline: as §1

WPMY1-TP53BP1-CLTA [5] = assay: as above
Outline: as §1

A549-CANX-COX4 = assay: phenotypically active (imaging signature differs from DMSO and reproducible) at any of 0.3-9 uM (binary (1 = active, 0 = inactive)); higher = active
Outline: as §1

A549-TP53BP1-CLTA = assay: as above
Outline: as §1

HepG2-ACTB-RAB5A = assay: as above
Outline: as §1

HepG2-CANX-COX4 = assay: as above
Outline: as §1

HepG2-GM130-SQSTM1 [6] = assay: as above
Outline: as §1

HepG2-TP53BP1-CLTA = assay: as above
Outline: as §1

HepG2-TUBA1B-RELA = assay: as above
Outline: as §1

WPMY1-ACTB-RAB5A [7] = assay: as above
Outline: as §1

WPMY1-CANX-COX4 [8] = assay: as above
Outline: as §1

WPMY1-GM130-SQSTM1 [9] = assay: as above
Outline: as §1

WPMY1-TP53BP1-CLTA [10] = assay: as above
Outline: as §1

WPMY1-TUBA1B-RELA = assay: as above
Outline: as §1

Compound	lowest phenotypically active concentration (HepG2-GM130-SQSTM1 [1])	lowest phenotypically active concentration (WPMY1-ACTB-RAB5A [2])	lowest phenotypically active concentration (WPMY1-CANX-COX4 [3])	lowest phenotypically active concentration (WPMY1-GM130-SQSTM1 [4])	lowest phenotypically active concentration (WPMY1-TP53BP1-CLTA [5])	phenotypically active (A549-CANX-COX4)	phenotypically active (A549-TP53BP1-CLTA)	phenotypically active (HepG2-ACTB-RAB5A)	phenotypically active (HepG2-CANX-COX4)	phenotypically active (HepG2-GM130-SQSTM1 [6])	phenotypically active (HepG2-TP53BP1-CLTA)	phenotypically active (HepG2-TUBA1B-RELA)	phenotypically active (WPMY1-ACTB-RAB5A [7])	phenotypically active (WPMY1-CANX-COX4 [8])	phenotypically active (WPMY1-GM130-SQSTM1 [9])	phenotypically active (WPMY1-TP53BP1-CLTA [10])	phenotypically active (WPMY1-TUBA1B-RELA)
CN1C/C(=C/c2ccc(B(O)O)cc2)C(=O)/C(=C/c2ccc(B(O)O)cc2)C1	3 µM	3 µM	3 µM	≤ 0.3 µM	3 µM	1 (active)	1 (active)	1 (active)	1 (active)	1 (active)	1 (active)	1 (active)	1 (active)	1 (active)	1 (active)	1 (active)	1 (active)
O=C(c1ccc(C(=O)N2CCC(N3CCCC3)CC2)c(Nc2ccccc2)c1)N1CCC(N2CCCC2)CC1	9 µM	–	–	–	–	0 (inactive)	0 (inactive)	0 (inactive)	0 (inactive)	1 (active)	0 (inactive)	0 (inactive)	0 (inactive)	0 (inactive)	0 (inactive)	0 (inactive)	0 (inactive)
CCC1(c2ccccc2)NC(=O)N(C)C1=O (stereo not given) [Mephenytoin]	–	–	–	–	–	0 (inactive)	0 (inactive)	0 (inactive)	0 (inactive)	0 (inactive)	0 (inactive)	0 (inactive)	0 (inactive)	0 (inactive)	0 (inactive)	0 (inactive)	0 (inactive)
CCN1CCN(c2cc(-c3ccc(F)cc3)c3c(n2)CCCCCC3)CC1 [blonanserin]	9 µM	9 µM	–	–	9 µM	0 (inactive)	1 (active)	1 (active)	1 (active)	1 (active)	1 (active)	1 (active)	1 (active)	0 (inactive)	0 (inactive)	1 (active)	1 (active)
Oc1ccc(Nc2nc(-c3ccc(Cl)cc3)cs2)cc1	9 µM	3 µM	3 µM	3 µM	9 µM	1 (active)	1 (active)	0 (inactive)	1 (active)	1 (active)	0 (inactive)	0 (inactive)	1 (active)	1 (active)	1 (active)	1 (active)	1 (active)
COc1cc([C@@H]2c3cc4c(cc3[C@@H](O[C@@H]3O[C@@H]5CO[C@@H](C)O[C@H]5[C@H](O)[C@H]3O)[C@H]3COC(=O)[C@H]23)OCO4)cc(OC)c1O [etoposide]	1 µM	1 µM	1 µM	1 µM	1 µM	1 (active)	1 (active)	1 (active)	1 (active)	1 (active)	1 (active)	1 (active)	1 (active)	1 (active)	1 (active)	1 (active)	1 (active)
CCN1CCN(C(c2cccnc2)c2cc(Cl)c3cccnc3c2O)CC1 (stereo not given)	9 µM	9 µM	9 µM	–	9 µM	1 (active)	1 (active)	1 (active)	1 (active)	1 (active)	1 (active)	1 (active)	1 (active)	1 (active)	0 (inactive)	1 (active)	0 (inactive)
CCN(CC)CCCC(C)Nc1ccnc2cc(Cl)ccc12 (stereo not given) [chloroquine]	3 µM	3 µM	3 µM	3 µM	9 µM	0 (inactive)	1 (active)	1 (active)	1 (active)	1 (active)	1 (active)	1 (active)	1 (active)	1 (active)	1 (active)	1 (active)	1 (active)
N#Cc1c(O)c2c(-c3ccc(-c4ccccc4O)cc3)csc2[nH]c1=O	–	–	–	–	–	0 (inactive)	0 (inactive)	0 (inactive)	0 (inactive)	0 (inactive)	0 (inactive)	0 (inactive)	0 (inactive)	0 (inactive)	0 (inactive)	0 (inactive)	0 (inactive)
O=c1cc(-c2cccc3c2Sc2ccccc2S3)oc(N2CCOCC2)c1	9 µM	3 µM	9 µM	9 µM	3 µM	0 (inactive)	0 (inactive)	1 (active)	1 (active)	1 (active)	1 (active)	1 (active)	1 (active)	1 (active)	1 (active)	1 (active)	0 (inactive)
Nc1cc(C(F)(F)F)c(-c2cc(N3CCOCC3)nc(N3CCOCC3)n2)cn1 [buparlisib]	3 µM	3 µM	1 µM	1 µM	3 µM	1 (active)	1 (active)	1 (active)	1 (active)	1 (active)	1 (active)	1 (active)	1 (active)	1 (active)	1 (active)	1 (active)	1 (active)
